# Data: PubChem BioAssay AID1159580 (chemical genetic matrix, 2015)
# About 2,000 (36%) of roughly 5,500 compounds were called active. Inconclusive results (about 18%) are left out. This is one part of the list. Values without a mark were called inactive. Cut-off read from the data, not from the text of the source: active = normalized growth mostly below about 0.91 (no sharp cut-off); inconclusive = no clear call, values can overlap the other calls; inactive = mostly above about 0.92.
# Assay: chemical genetic growth profiling, strain panel (AID 1159580);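 note: tested at 20 µM; growth read once vehicle control cultures reached saturation at 30 °C; 1 = growth at the plate median or of vehicle wells; lower values mean less growth of the strain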
# Settings: S. cerevisiae deletion strains, growth OD
# [1] = locus YAR019C, strain CDC15, hits give low values
# [2] = locus YBL105C, strain PKC1, hits give low values
# [3] = locus YBR135W, strain CKS1, hits give low values
# [4] = locus YBR136W, strain MEC1, hits give low values
# [5] = locus YDL017W, strain CDC7, hits give low values
# [6] = locus YDL028C, strain MPS1, hits give low values
# [7] = locus YDL108W, strain KIN28, hits give low values
# [8] = locus YDL214C, strain PRR2, hits give low values
# [9] = locus YDR052C, strain DBF4, hits give low values
# [10] = locus YDR054C, strain cdc34, hits give low values
# [11] = locus YDR226W, strain ADK1, hits give low values
# [12] = locus YDR477W, strain SNF1, hits give low values
# [13] = locus YER123W, strain YCK3, hits give low values
# [14] = locus YER133W, strain GLC7, hits give low values
# [15] = locus YFL029C, strain CAK1, hits give low values
# [16] = locus YFR019W, strain FAB1, hits give low values
# [17] = locus YFR028C, strain CDC14, hits give low values
# [18] = locus YGR040W, strain KSS1, hits give low values
# [19] = locus YGR052W, strain FMP48, hits give low values
# [20] = locus YGR092W, strain DBF2, hits give low values
# [21] = locus YHR030C, strain SLT2, hits give low values
# [22] = locus YHR079C, strain IRE1, hits give low values
# [23] = locus YHR082C, strain KSP1, hits give low values
# [24] = locus YHR205W, strain SCH9, hits give low values
# [25] = locus YIL147C, strain SLN1, hits give low values
# [26] = locus YJL095W, strain BCK1, hits give low values
# [27] = locus YJL157C, strain FAR1, hits give low values
# [28] = locus YJR016C, strain ILV3, hits give low values
# [29] = locus YJR066W, strain TOR1 (second series), hits give low values
# [30] = locus YJR066W, strain TOR1, hits give low values
# [31] = locus YKL048C, strain ELM1, hits give low values
# [32] = locus YKL067W, strain YNK1, hits give low values
# [33] = locus YKL101W, strain HSL1, hits give low values
# [34] = locus YKL193C, strain SDS22, hits give low values
# [35] = locus YKL203C, strain TOR2, hits give low values
# [36] = locus YLR113W, strain HOG1, hits give low values
# [37] = locus YLR133W, strain CKI1, hits give low values
# [38] = locus YLR403W, strain SFP1, hits give low values
# [39] = locus YML070W, strain DAK1, hits give low values
# [40] = locus YMR001C, strain CDC5, hits give low values
# [41] = locus YMR205C, strain PFK2 (second series), hits give low values
# [42] = locus YMR277W, strain FCP1, hits give low values
# [43] = locus YNL006W, strain LST8, hits give low values
# [44] = locus YNL020C, strain ARK1, hits give low values
# [45] = locus YNL161W, strain CBK1, hits give low values
# [46] = locus YNL183C, strain NPR1, hits give low values
# [47] = locus YNL207W, strain RIO2, hits give low values
# [48] = locus YNL222W, strain SSU72, hits give low values
# [49] = locus YNL307C, strain MCK1 (second series), hits give low values
# [50] = locus YOL078W, strain AVO1, hits give low values
# [51] = locus YOL136C, strain PFK27, hits give low values
# [52] = locus YOR061W, strain CKA2, hits give low values
# [53] = locus YOR119C, strain RIO1, hits give low values
# [54] = locus YOR231W, strain MKK1, hits give low values
# [55] = locus YOR329C, strain SCD5, hits give low values
# [56] = locus YPL031C, strain PHO85, hits give low values
# [57] = locus YPL153C, strain RAD53, hits give low values
# [58] = locus YPL204W, strain HRR25, hits give low values
# [59] = locus YPL209C, strain IPL1, hits give low values
# [60] = locus YPL256C, strain CLN2, hits give low values
# [61] = locus YPR025C, strain CCL1, hits give low values
# [62] = locus YPR111W, strain DBF20, hits give low values
# [63] = strain NNK1, hits give low values
# [64] = strain TSCII, hits give low values
smiles,measurement,setting,value
CS(=O)(=O)/C(C#N)=C/c1ccccc1OCc1c(Cl)cccc1Cl,normalized growth,[1],0.978
same,normalized growth,[2],0.958
same,normalized growth,[3],0.964
same,normalized growth,[4],0.958
same,normalized growth,"locus YBR160W, strain CDC28, hits give low values",0.954
same,normalized growth,[5],0.961
same,normalized growth,[6],0.956
same,normalized growth,"locus YDL101C, strain DUN1, hits give low values",0.958
same,normalized growth,[7],0.942
same,normalized growth,"locus YDL132W, strain cdc53, hits give low values",0.96
same,normalized growth,[8],0.926
same,normalized growth,[9],0.957
same,normalized growth,[10],0.975
same,normalized growth,[11],0.969
same,normalized growth,[12],0.943
same,normalized growth,[13],0.913
same,normalized growth,[14],0.953
same,normalized growth,"locus YFL009W, strain cdc4, hits give low values",0.977
same,normalized growth,[15],0.979
same,normalized growth,"locus YFR003C, strain YPI1, hits give low values",0.965
same,normalized growth,[16],0.961
same,normalized growth,[17],0.974
same,normalized growth,[18],0.91
same,normalized growth,[19],0.97
same,normalized growth,[20],0.934
same,normalized growth,[21],1.02
same,normalized growth,[22],1.03
same,normalized growth,[23],1.01
same,normalized growth,[24],0.916
same,normalized growth,[25],0.956
same,normalized growth,[26],0.976
same,normalized growth,"locus YJL128C, strain PBS2, hits give low values",0.918
same,normalized growth,[27],0.95
same,normalized growth,[28],0.973
same,normalized growth,[29],0.947
same,normalized growth,[30],1.04
same,normalized growth,[31],0.901
same,normalized growth,[32],0.942
same,normalized growth,[33],0.892
same,normalized growth,[34],0.968
same,normalized growth,[35],0.996
same,normalized growth,[36],0.866
same,normalized growth,[37],0.92
same,normalized growth,[38],0.885
same,normalized growth,[39],0.923
same,normalized growth,[40],0.966
same,normalized growth,[41],0.953
same,normalized growth,[42],0.978
same,normalized growth,[43],0.973
same,normalized growth,[44],0.926
same,normalized growth,[45],0.964
same,normalized growth,[46],1.02
same,normalized growth,[47],0.946
same,normalized growth,[48],0.966
same,normalized growth,[49],0.945
same,normalized growth,[50],0.962
same,normalized growth,[51],0.879
same,normalized growth,[52],0.922
same,normalized growth,[53],0.986
same,normalized growth,[54],0.948
same,normalized growth,[55],0.968
same,normalized growth,[56],0.934
same,normalized growth,[57],0.95
same,normalized growth,[58],0.897
same,normalized growth,[59],0.967
same,normalized growth,[60],0.979
same,normalized growth,[61],0.969
same,normalized growth,"locus YPR106W, strain ISR1, hits give low values",0.948
same,normalized growth,[62],0.924
same,normalized growth,[63],0.966
same,normalized growth,[64],0.962
CC(C)(C)C(=O)/C(C#N)=C/c1c(Cl)cccc1Cl,normalized growth,[1],0.366 (active)
same,normalized growth,[2],0.373 (active)
same,normalized growth,[3],0.894 (active)
same,normalized growth,[4],0.722 (active)
same,normalized growth,[5],0.695 (active)
same,normalized growth,[6],0.919
same,normalized growth,[7],0.957
same,normalized growth,[8],0.124 (active)
same,normalized growth,[9],0.915
same,normalized growth,[10],0.291 (active)
same,normalized growth,[11],0.913
same,normalized growth,[12],0.11 (active)
same,normalized growth,[13],0.105 (active)
same,normalized growth,[14],0.108 (active)
same,normalized growth,[15],0.315 (active)
same,normalized growth,[16],0.108 (active)
same,normalized growth,[17],0.575 (active)
same,normalized growth,[18],0.112 (active)
same,normalized growth,[19],0.136 (active)
same,normalized growth,[20],0.11 (active)
same,normalized growth,[21],0.111 (active)
same,normalized growth,[22],0.112 (active)
same,normalized growth,[23],0.137 (active)
same,normalized growth,[24],0.000694 (active)
same,normalized growth,[25],0.691 (active)
same,normalized growth,[26],0.104 (active)
same,normalized growth,[27],0.105 (active)
same,normalized growth,[28],0.64 (active)
same,normalized growth,[29],0.124 (active)
same,normalized growth,[30],0.131 (active)
same,normalized growth,[31],0.151 (active)
same,normalized growth,[32],0.129 (active)
same,normalized growth,[33],0.131 (active)
same,normalized growth,[34],0.506 (active)
same,normalized growth,[35],0.115 (active)
same,normalized growth,[36],0.165 (active)
same,normalized growth,[37],0.125 (active)
same,normalized growth,[38],0.0102 (active)
same,normalized growth,[39],0.122 (active)
same,normalized growth,[40],0.401 (active)
same,normalized growth,[41],0.142 (active)
same,normalized growth,[42],0.397 (active)
same,normalized growth,[43],0.341 (active)
same,normalized growth,[44],0.118 (active)
same,normalized growth,[45],0.402 (active)
same,normalized growth,[46],0.132 (active)
same,normalized growth,[47],0.359 (active)
same,normalized growth,[48],0.619 (active)
same,normalized growth,[49],0.105 (active)
same,normalized growth,[50],0.492 (active)
same,normalized growth,[51],0.116 (active)
same,normalized growth,[52],0.157 (active)
same,normalized growth,[53],0.115 (active)
same,normalized growth,[54],0.131 (active)
same,normalized growth,[55],0.513 (active)
same,normalized growth,[56],0.102 (active)
same,normalized growth,[57],0.115 (active)
same,normalized growth,[58],0.11 (active)
same,normalized growth,[59],0.495 (active)
same,normalized growth,[60],0.152 (active)
same,normalized growth,[61],0.652 (active)
same,normalized growth,[62],0.949
same,normalized growth,[63],0.265 (active)
same,normalized growth,[64],0.322 (active)
